Test results taken from the supplement of paper PMC7366291.
Counter-ions that a name gives are not always drawn. ± gives the standard deviation or the standard deviation of the averaged measurements.

Assays:
Details in all cases: 25 µM; exposure: 24-48 hpf
[1] = test system: Danio rerio Tg(wt1b:EGFP) embryo, pronephros; test: glomerular separation, fold change vs DMSO control; higher = glomeruli further apart (abnormal)
Summary of the method: (§1)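 From 24 to 48 hpf, at 28.5°C, dechorionated Tg(wt1b:EGFP) zebrafish embryos sat in HEPES-buffered E3 with 0.003% PTU carrying 25 μM compound and 0.5% DMSO. Their pronephroi were imaged dorsally in 96-well plates filled with agarose, using 470 nm light and 10 z-slices. A Fiji macro measured distances and angles between 16 reference points that were set manually on maximum projections, and any value more than 2 SD from its feature mean was excluded. Features are expressed as fold change relative to the mean of DMSO-treated embryos imaged on the same day.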

[2] = test system: Danio rerio Tg(wt1b:EGFP) embryo, pronephros; test: glomerular width (mean of left and right), fold change vs DMSO control; higher = wider glomerulus
Summary of the method: as §1

[3] = test system: Danio rerio Tg(wt1b:EGFP) embryo, pronephros; test: fraction of imaged embryos annotated as normal kidney; higher = less nephrotoxic; extreme values may be limits of the assay
Summary of the method: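 From 24 to 48 hpf at 28.5°C, dechorionated Tg(wt1b:EGFP) zebrafish embryos in 12-well plates were kept in 5 mM HEPES-buffered E3 with 0.003% PTU, 0.5% DMSO and 25 μM compound. Pronephroi were imaged by widefield fluorescence at 470 nm and judged by eye from maximum projections. Reported is the proportion of embryos per treatment in the normal-kidney category.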

[4] = test system: Danio rerio Tg(wt1b:EGFP) embryo, pronephros; test: pronephric angle neck segment to proximal convoluted tubule (mean of left and right), fold change vs DMSO control; higher = larger pronephric angle
Summary of the method: as §1

Structure (SMILES)	glomerular separation [1]	glomerular width [2]	fraction of imaged embryos annotated as normal kidney [3]	pronephric angle neck segment [4]
O=C(O)c1ccccc1OP(=O)(O)O [Fosfosal]	0.789 ± 0.23	1.07 ± 0.022	0.833	0.9628 ± 0.0065
CN(CCCCCCCCCCN(C)C(=O)Oc1cccc([N+](C)(C)C)c1)C(=O)Oc1cccc([N+](C)(C)C)c1 [Demecarium bromide]	1.54 ± 0.77	0.923 ± 0.032	1	1.078 ± 0.0073
Clc1ccc2c(c1)C(N1CCNCC1)=Nc1ccccc1O2 [Amoxapine]	1.04 ± 0.33	0.9699 ± 0.0014	0.75	1.02 ± 0.039
Nc1ccc(S(=O)(=O)Nc2ccc(Cl)nn2)cc1 [Sulfachloropyridazine]	0.92 ± 0.34	0.973 ± 0.029	0.75	1.017 ± 0.0048
CC[C@H]1OC(=O)[C@H](C)[C@@H](O[C@H]2C[C@@](C)(OC)[C@@H](O)[C@H](C)O2)[C@H](C)[C@@H](O[C@@H]2O[C@H](C)C[C@H](N(C)C)[C@H]2O)[C@](C)(O)C[C@@H](C)CN(C)[C@H](C)[C@@H](O)[C@]1(C)O [Azithromycin]	0.933 ± 0.41	0.945 ± 0.022	1	1.012 ± 0.0055
NC(=O)NC1NC(=O)NC1=O (stereo unspecified) [Allantoin]	0.881 ± 0.25	0.9104 ± 0.001	0.917	0.981 ± 0.024
Nc1nc2ccc(OC(F)(F)F)cc2s1 [Riluzole hydrochloride]	0.834 ± 0.22	0.964 ± 0.02	0.833	1.036 ± 0.0021
CCN(CC)CC(=O)Nc1c(C)cccc1C [Lidocaine hydrochloride]	0.686 ± 0.29	1.04 ± 0.015	1	0.9342 ± 0.0069
COc1ccc2c(c1)c(CC(=O)O)c(C)n2C(=O)c1ccc(Cl)cc1 [Indomethacin]	3.64 ± 1.7	0.781 ± 0.045	0	1.62 ± 0.03
